# Only some compounds are listed: those with a hit (about 3.5% of all), similar ones and a draw of the others.
# Anthrax LF inh2 – anthrax lethal factor protease inhibition. P15917. multiplex microsphere protease cleavage assay, LF. inhibition, % at 10 µM. 0.12% of 360,000 active. AID 588501; further: plate controls were buffer without enzyme for full effect and enzyme alone for no effect
# Target sequence (P15917 whole entry, looked up): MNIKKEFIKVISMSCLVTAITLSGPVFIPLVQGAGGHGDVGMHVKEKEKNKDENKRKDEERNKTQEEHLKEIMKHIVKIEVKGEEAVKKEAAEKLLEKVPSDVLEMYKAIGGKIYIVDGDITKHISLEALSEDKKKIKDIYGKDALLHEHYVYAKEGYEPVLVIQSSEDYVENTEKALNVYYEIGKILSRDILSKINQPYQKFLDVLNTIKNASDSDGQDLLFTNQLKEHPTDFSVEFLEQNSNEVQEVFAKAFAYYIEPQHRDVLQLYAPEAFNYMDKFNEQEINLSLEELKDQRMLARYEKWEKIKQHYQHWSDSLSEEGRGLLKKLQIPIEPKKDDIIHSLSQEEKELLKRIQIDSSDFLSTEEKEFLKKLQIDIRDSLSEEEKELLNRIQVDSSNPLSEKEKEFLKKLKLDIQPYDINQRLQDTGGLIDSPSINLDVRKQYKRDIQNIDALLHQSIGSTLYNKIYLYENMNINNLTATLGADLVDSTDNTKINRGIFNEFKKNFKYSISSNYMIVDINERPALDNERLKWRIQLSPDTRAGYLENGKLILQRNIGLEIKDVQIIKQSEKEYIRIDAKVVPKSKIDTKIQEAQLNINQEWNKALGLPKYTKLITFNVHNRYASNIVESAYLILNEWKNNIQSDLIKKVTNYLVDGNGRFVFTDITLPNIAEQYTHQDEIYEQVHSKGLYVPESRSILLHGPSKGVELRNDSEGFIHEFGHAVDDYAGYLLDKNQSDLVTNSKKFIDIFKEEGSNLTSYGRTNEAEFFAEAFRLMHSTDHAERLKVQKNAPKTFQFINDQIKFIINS
# Bead autofluor – flagged as autofluorescent in microsphere protease counterscreen; fluorescence intensity (test concentration not listed); AID 624483; 3.1% of 360,000 active; compound autofluorescence counterscreen, microsphere flow cytometry; hits give high values; in the data active means fluorescence intensity above about 16000; inconclusive means no clear call, values can overlap the other calls
# BoNT-A LC inh2 – BoNT A light chain protease inhibition; AID 588499; multiplex microsphere protease substrate cleavage, flow cytometry; inhibition, % at 10 µM; 0.17% of 360,000 active; further: plate controls were buffer without enzyme for full effect and enzyme alone for no effect
# BoNT F protease – blocks Botulinum neurotoxin F light chain protease; inhibition, % at 10 µM; 0.22% of 360,000 active; AID 588497; Multiplex microsphere protease cleavage assay, flow cytometry; in the data active means inhibition above about 35%, passing the limit was not always enough; inconclusive means no clear call, values can overlap the other calls; further: plate controls were buffer without enzyme for full effect and enzyme alone for no effect
# An asterisk follows results filed as active; ? = inconclusive. Unless noted, no stated cut-off is given here; in the data, active means inhibition above about 30%; inconclusive means no clear call, values can overlap the other calls; inactive means below that.
SMILES,Anthrax LF inh2,Bead autofluor,BoNT-A LC inh2,BoNT F protease
Cc1ccc(-c2cnc3c(c2)C(=O)N([C@H](C)CO)C[C@@H](C)[C@@H](CN(C)C(=O)Cc2ccccc2)O3)cc1,-2,3617,0,2
CC(=O)c1ccc(NC(=O)C2CC(=O)N(Cc3ccccc3)C2)cc1 (stereo not drawn),-14,17232*,7,10
Cn1nc(C(F)(F)F)c(C(=O)Nc2ccc(Cl)cc2)c1Cl,2,?,?,-5
NC(=O)c1c(NC(=O)COC(=O)c2ccc(O)c(Cl)c2)sc2c1CCCC2,-4,3802,0,3
CCOC(=O)C1=C(c2ccccc2)NC(SCC(N)=O)=C(C#N)C1c1cccnc1 (stereo not drawn),-2,19434*,3,4
O=S(=O)(Nc1ncccc1O)c1ccc(Cl)cc1,-1,23828*,?,-3
CCOC(=O)CSc1nnc(-c2ccc(S(=O)(=O)N3CCOCC3)cc2)n1-c1ccccc1,1,4465,-1,-6
COc1c(F)c(F)c(C(=O)Nc2ccc(N3CCN(Cc4ccccc4)CC3)cc2)c(F)c1F,-10,24627*,-4,-11
CCOc1ccc(-c2cc(C(=O)N3CCN(C)CC3)c3ccccc3n2)cc1,1,23119*,2,1
Cc1ccc(S(=O)(=O)NCC(=O)N(CC(=O)NCc2ccco2)Cc2cccs2)cc1,-2,20378*,-1,-3
CC1(C(=O)NS(=O)(=O)c2ccccc2Cl)CCN1C(=O)C1CCCCC1 (stereo not drawn),-2,3908,0,-10
Cn1c(=O)[nH]c(=O)c2c1nc(Br)n2CCCSc1nc2ccccc2o1,0,17409*,?,-7
CC(NC(=O)c1ccccc1Cl)C(=O)Nc1ccc2c(c1)OCO2 (stereo not drawn),-2,5882,-2,-13
Cn1cnnc1SCC(=O)Nc1ccccc1,4,5422,0,-1
CCCCNC(=O)CN1CCC2(O)CCCCC2C1c1ccccc1OC (stereo not drawn),2,3334,0,-6
Cn1nc(C(C)(C)C)cc1C(=O)N1CCCCC1c1cc(C(=O)N2CCOCC2)no1 (stereo not drawn),-3,3699,0,-2
Cc1ccc(N2C(=O)CC3(CCCC3)CC2=O)cc1,32*,5109,-5,?
COc1ccc(N2CCN(C(=O)C3CCN(S(=O)(=O)c4cccs4)CC3)CC2)cc1,-7,5050,-1,-14
CCOc1ccc(S(=O)(=O)N(CC(=O)Nc2cccnc2)c2ccc(F)cc2)cc1,0,6562,-4,-2
CCN(CC)C(=O)C1CCCN(Cc2ccc3c(c2)OCO3)C1 (stereo not drawn),-6,2466,0,4
O=C(c1cc(Cl)cc(Cl)c1)N1CCC(=O)N([C@H](COCc2ccccc2)Cc2ccccc2)CC1,-5,5918,0,5
CCOC(=O)CNc1nc(C(C)(C)C)nc2c1nnn2Cc1ccccc1,-3,3024,-4,9
CC(=O)c1ccc(OC(=O)C(CCS(C)(=O)=O)N2C(=O)c3ccccc3C2=O)cc1 (stereo not drawn),0,21318*,-2,-1
O=C(Nc1cccc(O)c1)N1CCOCC1,-1,2893,0,3
CCOc1ccc(N2CC(C(=O)Nc3ccc(S(=O)(=O)N4CCOCC4)cc3)CC2=O)cc1 (stereo not drawn),1,23130*,?,-1
SMILES,Anthrax LF inh2,Bead autofluor,BoNT-A LC inh2,BoNT F protease
c1ccc(N2CCN(c3nc(-c4ccccn4)nc4ccccc34)CC2)cc1,-5,3108,0,-11
OCCSc1ncnc2c1oc1ccccc12,7,2567,0,-4
Cc1c(NC(=O)C(C)Sc2nc3ccccc3c(=O)n2CCO)c(=O)n(-c2ccccc2)n1C (stereo not drawn),-1,21769*,-7,-5
CCOC(=O)c1c(-c2ccc(C)o2)csc1NC(=O)CN(C)CC(=O)Nc1ccc(C)cc1,-4,20236*,1,1
COc1cccc(CNC(=O)Cn2nc(-c3ccc(Cl)cc3)ccc2=O)c1,-1,21110*,-1,-3
CCCCNS(=O)(=O)c1ccc(NS(=O)(=O)c2c(C)cc(C)cc2C)cc1,0,16873*,?,-4
C=CCN=C(NC#N)SCC(=O)NCc1ccccc1,-2,4977,1,-8
O=C(Nc1ccc(F)cc1)N1CCOCC1,0,19165*,?,4
CC(OC(=O)CCc1ccccc1)C(=O)Nc1ncc(Cl)cc1Cl (stereo not drawn),-4,6204,0,0
CC(NC(=O)c1ccccc1F)c1nnc(SCC(=O)Nc2nccs2)n1C (stereo not drawn),2,5253,0,7
CC1=C(CC(=O)c2ccccc2)C(=O)c2ccccc2C1=O,-2,18823*,?,7
COc1ccc(C(=O)Nc2ccc(N3CCOCC3)cc2)cc1S(=O)(=O)N1CCOCC1,8,?,3,3
CCn1c(SCC(=O)Nc2cc(C)on2)nnc1-c1ccc(S(=O)(=O)N2CCN(C)CC2)cc1,0,24027*,0,1
COC(=O)[C@]1(C)N[C@H](CN(C)C(=O)c2ccc(C)cc2)[C@@H]2C(=O)N(Cc3ccccc3)C(=O)[C@@H]21,-2,4036,-1,-11
COc1cccc(C(CC(=O)Nc2cccc3ccccc23)NC(=O)c2ccccc2)c1 (stereo not drawn),-7,19845*,5,10
COc1ccc(C2(C)NC(=O)N(CC(=O)NCc3ccccc3F)C2=O)cc1 (stereo not drawn),2,2959,0,9
CCC1CCc2c(sc(N)c2C(N)=O)C1 (stereo not drawn),3,9918,0,-2
CN(C)C(CNC(=O)/C=C/c1cccc(Cl)c1)c1ccccc1 (stereo not drawn),2,4358,0,-1
Cc1ccc2nc(-c3cccc(NC(=O)c4ccc5c(c4)OCCO5)c3)oc2c1,-5,21708*,?,-4
CCCN(CCC)CCNC(=O)C1(O)c2ccccc2NC(=O)N1c1cccc(OC)c1 (stereo not drawn),4,4204,-1,10
Cc1cc2cc(CNC(=S)NCc3ccccc3)ccc2n1C,-80,2043,45*,-120
O=C(CCCn1c(=S)[nH]c2cc3c(cc2c1=O)OCO3)N1CCN(c2ccccn2)CC1,-1,19027*,?,9
CC(=O)OC1CC2(C)C(CCC2(O)C(C)=O)C2CCC3C(Cl)C(=O)CCC3(C)C12 (stereo not drawn),-4,3379,0,-2
N#Cc1nc(Cc2cccc3ccccc23)oc1NCCCN1CCOCC1,-3,7296,0,-2
Cc1cc(C(=O)CN2C(=O)c3ccccc3C2=O)c(C)n1Cc1cccs1,-1,24091*,-4,-3
SMILES,Anthrax LF inh2,Bead autofluor,BoNT-A LC inh2,BoNT F protease
O=C(CNC(=O)c1cccc(Br)c1)NCCc1nc2ccccc2[nH]1,-4,13512,-2,-23
CCCCCNC(=O)c1cc(S(=O)(=O)N2CCCCC2)ccc1F,-3,23121*,?,5
Cc1ccc(OCC(=O)OCC(=O)NC2CCCCCC2)cc1C,1,3009,0,3
CCN1C(=O)/C(=C\N2CCCCCC2)SC1=S,-1,3748,0,-4
O=C(O)C1C(c2ccccc2)C(C(=O)OCc2ccco2)C1c1ccccc1 (stereo not drawn),-1,23151*,-1,-1
CC(C)=CC(=O)O[C@@H]1Cc2cc3ccc(=O)oc3cc2OC1(C)C,-6,2889,-1,-8
Cc1c(NS(=O)(=O)N2CCCC2)c(=O)n(-c2ccccc2)n1C,-2,22285*,1,4
CC1C(O)=C(c2ccccc2)P(=O)(Cc2ccccc2)C1C (stereo not drawn),-2,4110,0,-4
COC(=O)C1=CN(C)C=C(C(=O)OC)C1c1ccc(O)c(OC)c1,-6,23196*,?,-6
O=C(CSc1nc2ccccc2c(=O)n1NC(=O)c1ccccc1)c1ccccc1,-5,22548*,0,1
